Shown are actives, neighbours in structure and some others; about 3.8% of the full set was active somewhere.
PrPC surface inh = inhibitors of human cell surface prion protein PrPC, primary screen, cell-based, TR-FRET; TR-FRET read-out; Major prion protein (Homo sapiens), P04156; inhibition, % at 13.8 µM; 370,000 compounds, 0.43% hits; in the data active = inhibition above about 24%
PrP UTR inh = inhibition of PrP 5' UTR reporter expression. 340,000 compounds, 0.35% hits. cell-based PrP 5' UTR mRNA reporter, plate reader. inhibition, % (no concentration beside the values). AID 488862, 2010; in the data active = inhibition above about 52%
Y pestis TopoI = Yersinia pestis topoisomerase I inhibitors, primary screen, biochemical, cleavage product accumulation, plate reader, single point; DNA topoisomerase I (Yersinia pestis CO92); Y. pestis Topo-I cleavage product accumulation; activity, % at 10 µM; 360,000 compounds, 0.064% hits; AID 504884, 2011; in the data active = activity above about 50%, passing the limit was not always enough
Mtb hypoxia rep = PubChem AID 1159583; M. tuberculosis hypoxia-regulated fluorescent reporter, fluorescence; fluorescence inhibition, % (test concentration not listed); 300,000 compounds, 0.1% hits; in the data active = fluorescence inhibition mostly above about 23%, no sharp cut-off; inactive = mostly below about 17%
FBA Mtb inh = Mtb FBA enzyme inhibitors, primary screen, biochemical, fluorescence, strain H37Rv | Fructose-bisphosphate aldolase (Mycobacterium tuberculosis (strain ATCC 25618 / H37Rv)), … | purified M. tuberculosis FBA, fluorescence read-out | inhibition, % at 1 µM | 360,000 compounds, 2.3% hits | AID 588726, 2011; in the data active = inhibition above about 27%
Target sequence (P9WQA3 whole entry, looked up): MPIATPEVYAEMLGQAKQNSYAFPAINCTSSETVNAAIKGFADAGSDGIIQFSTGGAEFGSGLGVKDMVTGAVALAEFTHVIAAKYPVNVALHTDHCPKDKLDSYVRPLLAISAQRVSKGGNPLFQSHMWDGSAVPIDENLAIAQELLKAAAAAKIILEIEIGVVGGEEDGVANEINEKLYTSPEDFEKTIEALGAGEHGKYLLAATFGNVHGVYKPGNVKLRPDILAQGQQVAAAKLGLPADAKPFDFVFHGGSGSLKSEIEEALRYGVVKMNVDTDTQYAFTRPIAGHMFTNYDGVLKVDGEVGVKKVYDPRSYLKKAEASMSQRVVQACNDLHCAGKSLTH
GDH-TPI inh = GDH-TPI coupling enzyme inhibitors, primary screen, artefact control for M. tuberculosis FBA inhibitor project, biochemical, absorbance, full deck; GDH-TPI coupled enzyme counterscreen, NADH absorbance; 360,000 compounds, 1.2% hits; inhibition, % at 4.8 µM; in the data active = inhibition above about 30%
Numbers stand for hits; . = inactive; / = no result given; + = active, no number.

SMILES | PrPC surface inh | PrP UTR inh | Y pestis TopoI | Mtb hypoxia rep | FBA Mtb inh | GDH-TPI inh
CCc1cc(C(=O)Cc2nc3ccccc3[nH]2)c(O)cc1O | . | . | . | . | . | 39
Cc1cc(=O)[nH]c2ccc(Cl)cc12 | . | . | . | / | . | .
Cc1ccc(-c2nc(C#N)c(NCC3CCCO3)o2)cc1 (stereo not drawn) | . | . | . | . | 179.7 | .
CCCCCC1CN(Cc2ccccc2)C(=O)C1CC(=O)NCc1ccc(OC)cc1 (stereo not drawn) | / | / | / | . | / | /
N#CCSc1ccc2nc(-c3ccccc3)cn2n1 | . | . | . | . | 134 | .
CCOc1ccc(Nc2cc(C)nc3ccc(C)cc23)cc1 | . | . | . | . | . | .
COc1cccc(CC(=O)Nc2ccc3c(c2)c(=O)n(C)n3-c2ccc(C(C)(C)C)cc2)c1 | . | / | . | / | . | .
CCC(C)(C)n1nnnc1CN(Cc1ccc(Cl)cc1)Cc1ccco1 | . | . | . | . | . | .
Clc1cccc(-c2nc(-c3ccccn3)no2)c1 | . | . | . | . | . | .
COc1ccc2c(c1)c1ncn(CC3CCCO3)c(=O)c1n2C (stereo not drawn) | . | . | . | . | + | .
COC(=O)C1=C(C)N(Cc2ccccc2)C(=NCc2ccccc2)NC1c1cccc(F)c1 (stereo not drawn) | / | / | / | . | / | /
CN(Cc1cc(Cl)cc(Cl)c1)[C@H]1C[C@H]2c3[nH]c4ccccc4c3CCN2C(=O)[C@H]1CO | . | / | . | / | . | .
COc1ccc(/C=C2\SC(N3CCc4ccccc4C3)=NC2=O)cc1 | . | . | . | . | . | 41
CCCc1cc(=O)oc2c(CN3CCCC3)c(O)c(Cl)cc12 | . | . | . | . | + | .
CCN(CC)CCCNc1nc2cc(OC)c(OC)cc2c2nc(-c3ccccc3)nn12 | . | . | . | 72.3 | . | .
O=C1CC(N2CCN(c3ccc(C(=O)c4ccc(F)cc4)cc3)CC2)C(=O)N1 (stereo not drawn) | . | . | . | / | . | 47.6
CCOC(=O)c1sc2nc(CC(=O)OC)nc(NCC(=O)OC)c2c1C | . | . | . | . | 125.9 | .
CNC(=S)NN=Cc1ccc(N(C)C)cc1 | / | / | / | . | / | /
COc1cc(/C=N/NC(=O)CC#N)cc(Br)c1O | . | . | . | / | + | .
Cc1cc(N2CCC(C)CC2)nc(-c2ccccc2O)n1 | . | . | . | . | . | 38
CC(C)c1ccc(C=NNC(=O)c2nnn(-c3nonc3N)c2CSC2=NCCS2)cc1 | / | / | / | . | / | /
O=C(Oc1ccc2ccc(=O)oc2c1)c1ccco1 | . | . | . | . | + | .
Brc1ccc(C=Nc2nc3ccccc3n2CCN2CCOCC2)cc1 | / | / | / | . | / | /
Cc1ccc2c(c1)c1cccc3c1n2CCN3CCC(N)=O | / | . | . | / | 49.0 | .
Cc1ccc(C2c3c(C)nn(-c4ccc([N+](=O)[O-])cc4)c3N=C3C(=O)Nc4ccccc4N32)cc1 (stereo not drawn) | / | / | / | 40 | / | /
SMILES | PrPC surface inh | PrP UTR inh | Y pestis TopoI | Mtb hypoxia rep | FBA Mtb inh | GDH-TPI inh
COc1ccc(N2C3=C(C(=O)CC(C)(C)C3)C(c3cnn(C)c3)C3=C2CC(C)(C)CC3=O)cc1 | . | . | . | . | 112 | .
O=C1C=C(c2ccc(F)c(Cl)c2)CC(c2ccc(F)cc2)C1 (stereo not drawn) | / | / | / | . | / | /
COC(=O)Cc1cc(=O)oc2cc(O)ccc12 | . | . | . | . | + | .
Cc1ccc2c(c1)C1C(CO2)C(c2ccccc2)[C@]2(C)C(=O)Nc3ccc(F)cc3C(=O)N12 (stereo partly drawn) | / | / | / | . | / | /
CCN(CC)Cc1c(O)c(Cl)cc2c(C)cc(=O)oc12 | . | . | . | . | + | .
N#CC(=NNc1ccc(Br)cc1)C(=N)N1CCOCC1 | / | / | / | . | / | /
c1ccc2nc3c(nc2c1)[nH]c1ccccc13 | . | . | . | . | . | .
O=C(Cc1ccc(F)cc1)c1ccc(O)cc1O | . | . | . | . | . | 46
CC(C)c1ccc(C=NNC(=O)c2ccc(-n3cnnn3)cc2)cc1 | / | / | / | . | / | /

Source: PubChem BioAssay (several laboratories)
